GDH-TPI inh: GDH-TPI coupling enzyme inhibitors, primary screen, artefact control for M. tuberculosis FBA inhibitor project, biochemical, absorbance, full deck. GDH-TPI coupled enzyme counterscreen, NADH absorbance. inhibition, % at 4.8 µM. hit rate 1.2% among 360,000; in the data active = inhibition above about 30%;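 also: 0% = DMSO wells and 100% = wells lacking the enzyme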
FBA Mtb inh: Mtb FBA enzyme inhibitors, primary screen, biochemical, fluorescence, strain H37Rv. AID 588726, 2011. purified M. tuberculosis FBA, fluorescence read-out. hit rate 2.3% among 360,000. inhibition, % at 1 µM. Fructose-bisphosphate aldolase (Mycobacterium tuberculosis (strain ATCC 25618 / H37Rv)), …; in the data active = inhibition above about 27%;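 also: 0% = vehicle and 100% = reference inhibitor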
Mtb betalactam: beta-lactam sensitization of Mtb H37Rv, H37Rv; inhibition, % at 25 µM; M. tuberculosis H37Rv growth with meropenem, percent inhibition; hit rate 0.27% among 330,000; call rule not given here;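 also: growth measured after seven days incubation then overnight dye step; 0% = bacteria only wells and 100% = bacteria with antibiotic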
Rv3671c protease: Rv3671c serine protease inhibitors, primary screen, biochemical, fluorescence polarization, M. tuberculosis H37Rv; hit rate 0.048% among 320,000; inhibition, % at 5.96 µM; P9WHR9; in the data active = inhibition above about 38%;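 also: extracellular domain of Rv3671c used as enzyme; 0% = enzyme with DMSO and 100% = no enzyme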
Mtb UGM inh: M. tuberculosis UGM enzyme inhibitors, primary screen, biochemical, fluorescence polarization, single point. inhibition, % at 10 µM. purified UGM, fluorescence polarization probe displacement. AID 504406, 2011. UDP-galactopyranose mutase (Mycobacterium tuberculosis (strain ATCC 25618 / H37Rv)), …. hit rate 0.06% among 320,000; in the data active = inhibition above about 10%, passing the limit was not always enough; inconclusive = no clear call, values can overlap the other calls
RecA splice inh: Mtb RecA intein splicing inhibitors, primary screen, biochemical, fluorescence, HTS; Protein RecA (Mycobacterium tuberculosis (strain ATCC 25618 / H37Rv)), P9WHJ3; cell-free RecA intein splicing; inhibition, % (no concentration beside the values); hit rate 0.75% among 290,000; AID 2221, 2009; in the data active = inhibition above about 30%; inconclusive = no clear call, values can overlap the other calls;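 also: 0% = vehicle wells and 100% = reference inhibitor control wells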
Target sequence (P9WHJ3 whole entry, looked up, canonical isoform): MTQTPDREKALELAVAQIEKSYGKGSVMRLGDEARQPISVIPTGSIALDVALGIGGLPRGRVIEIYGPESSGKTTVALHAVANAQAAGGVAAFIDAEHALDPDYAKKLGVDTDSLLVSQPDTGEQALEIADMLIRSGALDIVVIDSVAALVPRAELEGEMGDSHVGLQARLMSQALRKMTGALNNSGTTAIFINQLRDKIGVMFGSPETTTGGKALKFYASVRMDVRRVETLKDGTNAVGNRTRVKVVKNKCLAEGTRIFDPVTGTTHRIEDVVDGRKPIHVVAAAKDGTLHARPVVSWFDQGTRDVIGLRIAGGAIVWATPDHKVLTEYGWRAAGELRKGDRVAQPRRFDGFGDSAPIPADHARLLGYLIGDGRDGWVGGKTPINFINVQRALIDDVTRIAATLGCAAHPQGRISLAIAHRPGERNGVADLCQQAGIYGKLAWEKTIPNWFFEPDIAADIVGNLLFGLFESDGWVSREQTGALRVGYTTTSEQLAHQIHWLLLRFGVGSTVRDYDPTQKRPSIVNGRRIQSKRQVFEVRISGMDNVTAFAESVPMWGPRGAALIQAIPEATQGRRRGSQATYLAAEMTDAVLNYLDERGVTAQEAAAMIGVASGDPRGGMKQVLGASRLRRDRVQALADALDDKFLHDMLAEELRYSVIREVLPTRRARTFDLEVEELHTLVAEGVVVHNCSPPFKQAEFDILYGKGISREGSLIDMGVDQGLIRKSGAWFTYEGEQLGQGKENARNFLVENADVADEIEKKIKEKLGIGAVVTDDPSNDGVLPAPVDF
Active calls of the source: *; ? = inconclusive; . = not tested or not shown; + = active, no number. Hits are enriched below; roughly 4% of the tested compounds scored in any of these assays.

SMILES | GDH-TPI inh | FBA Mtb inh | Mtb betalactam | Rv3671c protease | Mtb UGM inh | RecA splice inh
O=C1c2ccccc2C(=O)N1Cc1cccnc1 | -3 | -1 | -11 | 5 | 1 | -9
Cc1cccn2c(=O)c(C=Nc3ccccc3)c(NCc3ccco3)nc12 | 22 | 39* | 4 | -5 | 1 | -6
CC(C)C[C@H](NC(=O)C1CC(=O)N(c2ccc3c(c2)OCCO3)C1)C(=O)N1CCCCC1 (stereo partly specified) | -1 | -1 | -3 | 0 | -3 | -1
CC(=O)n1cc(/C=N/NC(=O)c2ccc([N+](=O)[O-])cc2)c2ccccc21 | 32* | -2 | 6 | 2 | 1 | 2
CNc1nc(-c2c(C)n(C)c3ccc(OC)cc23)cs1 | 5 | 1 | 4 | -16 | 1 | 3
Cc1cc(O)cc(O)c1C=NCc1ccco1 | 33* | 2 | -4 | 6 | 0 | -4
COc1ccccc1C(=O)NC(C)c1ccccc1 (stereo unspecified) | -2 | 1 | -9 | 6 | -1 | 0
COC(=O)c1ccccc1-c1ccc(/C=N/NC(=O)c2cc3ccccc3o2)o1 | 52* | 5 | 10 | -26 | 0 | -5
O=C(O)c1cccc(Cn2c(Cl)c(/C=N/NC(=O)c3cccc(O)c3)sc2=O)c1 | 50* | 4 | -4 | 0 | 2 | 4
CCOC(=O)C1=C(C)NC(SC(C)=O)=NC1c1ccc(OC(C)=O)c(OC)c1 (stereo unspecified) | 36* | 4 | -5 | -2 | 1 | 3
CCOC(=O)C(=O)Cc1nc2ccccc2s1 | 3 | 12 | 7 | 4 | -3 | -11
Cc1cc2[nH]c(=O)c3ccccc3n2n1 | 8 | 6 | -10 | -2 | 0 | 1
COc1ccc(CNc2oc(-c3cccc4ccccc34)nc2C#N)cc1 | 10 | 147* | 11 | -29 | -3 | 2
CCN1CCN(c2oc(/C=C/c3ccccc3)nc2C#N)CC1 | 48* | 192* | 1 | 2 | 1 | -10
COCCNC(=O)[C@H](C)[C@H]1C[C@]1(C)[C@H](NC(=O)OCc1ccccc1)c1ccccc1 | 2 | 168* | -3 | -10 | 2 | -1
COc1ccccc1C1NC(=O)NC(C)=C1C(=O)OCC1CCCCC1 (stereo unspecified) | 2 | -3 | . | . | . | .
N#Cc1cc([N+](=O)[O-])ccc1NC(=O)COC(=O)CCC1CCCCC1 | . | . | -7 | -9 | -2 | 60*
CCOC(=O)Nc1ccc2c(COC(=O)CNS(=O)(=O)c3cccc(Br)c3)cc(=O)oc2c1 | 9 | 155* | 1 | -134 | 3 | 1
Cc1cc(NC(=O)CCS(=O)(=O)c2nc(-c3ccccc3)cc(C(F)(F)F)n2)no1 | 2 | -3 | 85 | 0 | 1 | .
Cc1nn(Cc2ccccc2)c(C)c1/C=N/NC(=O)c1ccccc1O | 36* | -1 | 11 | 0 | 0 | -6
Cc1ccc(/C(O)=C2\C(=O)C(=O)N(C)C2c2ccc(Br)cc2)cc1 (stereo unspecified) | -3 | 1 | -1 | -1 | 0 | -4
CCC1S/C(=N/N=C/c2ccco2)N(Cc2ccc(F)cc2)C1=O (stereo unspecified) | 34* | -1 | 0 | 3 | 2 | -2
O=C(c1cc2c(ccc3ccccc32)o1)N1CCCCC1 | 10 | -1 | 4 | -4 | 2 | 6
CCC(C)(C)C1CCC2(CC1)NC(=O)N(CC(=O)N1CCN(C(=O)c3ccco3)CC1)C2=O (stereo unspecified) | -5 | 0 | -4 | 8 | 1 | .
CCCOc1ccc(C(=O)NNC(=O)c2cccc(S(=O)(=O)N3CCN(C(C)=O)CC3)c2)cc1OC | -2 | -3 | -11 | 3 | 3 | -4
CNC[C@H]1OCc2ccccc2-c2ccccc2C(=O)N([C@@H](C)CO)C[C@H]1C | 6 | 3 | . | . | . | .
CN(C(=O)c1ccccc1)C(=O)c1ccccc1 | 18 | 3 | . | . | . | .
COP(=O)(OC)c1nc(-c2cccc3ccccc23)oc1NCCc1ccccc1 | 14 | + | 5 | -2 | 1 | -4
Cn1c(=O)c2c(nc(-c3ccc(N(CCCl)CCCl)cc3)n2C)n(C)c1=O | 39* | + | . | . | . | .
